Assay [1] has as its target Lysosomal acid glucosylceramidase (Homo sapiens) (UniProt P04062). The assay can be described thus: Glucocerebrosidase-p2 (AID 348; in the data active means potency below about 10 µM; further: potency means the concentration at half of the fitted maximal effect). Conditions: purified GBA, blue fluorogenic substrate, 40 min. The method, boiled down:
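Normal human glucocerebrosidase (0.2 nM) with blue fluorogenic substrate (80 uM final) in citrate/phosphate pH 5.9 with 10mM sodium taurocholate, 0.01% tween-20; 40 min RT, NaOH/glycine stop; fluorescence Ex 365/Em 440; AC50 from a titration from 0.6 nM upwards.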

Assay [2] is described as follows: AP1 Signaling Pathway (AID 357).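 Further: ME-180 reporter cells stimulated with EGF at its EC50 level; on the % scale 0 is the no-effect control and ±100 the full control effect.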 Conditions: ME-180 AP-1-bla reporter, EGF-induced, beta-lactamase ratio, 5 h; at 7.69 µM (top of the series) unless noted. A digest of the protocol:
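A ratiometric CCF4 readout (405 nm excitation; 460 and 530 nm emission) quantified AP-1-driven beta-lactamase in ME-180 cells after 5 h with compound and EC50 EGF; AC50 values were derived for activators and inhibitors.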

The target of assay [3] is Cytochrome P450 1A2 (Homo sapiens) (UniProt P05177). The assay can be described thus: p450-cyp1a2 (AID 410; calls by dose curve; further: potency means the concentration at half of the fitted maximal effect;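 on activity change, negative = inhibition: -100% = full effect of reference inhibitor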). Conditions: recombinant CYP1A2, luciferin-ME demethylation, luminescence; series mostly up to 11.4 µM. A digest of the protocol: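 Luminescent demethylation readout: Luciferin-ME (100uM, equal to Km) turned over by 20nM CYP1A2 for 60 min at room temperature after NADPH regeneration addition, following 10 min compound preincubation. Normalization used 57 uM furafylline as full inhibition.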
Chain of Cytochrome P450 1A2 (Homo sapiens) (P05177 whole entry, looked up): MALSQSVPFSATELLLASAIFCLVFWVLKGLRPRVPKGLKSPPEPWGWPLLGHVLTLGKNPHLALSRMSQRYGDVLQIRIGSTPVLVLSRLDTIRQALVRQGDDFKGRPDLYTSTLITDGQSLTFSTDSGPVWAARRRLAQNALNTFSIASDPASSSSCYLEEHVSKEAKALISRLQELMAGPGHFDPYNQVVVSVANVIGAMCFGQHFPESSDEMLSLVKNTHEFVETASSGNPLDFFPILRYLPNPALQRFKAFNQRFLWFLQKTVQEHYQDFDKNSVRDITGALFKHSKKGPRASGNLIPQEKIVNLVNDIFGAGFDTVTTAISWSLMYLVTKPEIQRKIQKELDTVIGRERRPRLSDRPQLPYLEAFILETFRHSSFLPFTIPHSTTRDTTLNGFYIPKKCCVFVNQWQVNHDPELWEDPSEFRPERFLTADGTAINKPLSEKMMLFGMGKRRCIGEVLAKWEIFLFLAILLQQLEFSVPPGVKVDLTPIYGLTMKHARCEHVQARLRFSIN

The nature of assay [4]: NFAT Signaling Pathway (AID 444).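 Further: carbachol stimulus at about its EC50 of 1 µM final; on the % scale 0 is the no-effect control and ±100 the full control effect.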 The settings on record: Jurkat NFAT-bla M1, carbachol, beta-lactamase ratio, 5 h; at 7.69 µM (top of the series) unless noted. The method, boiled down:
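Jurkat cells carrying an NFAT-driven β-lactamase reporter and co-transfected muscarinic M1 receptor were treated with compound plus carbachol (1 uM final, an EC50 level) for 5 h at 37 °C. CCF4 loading followed for 1 h at RT; 460/530 nm ratio gave %activity.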

Assay [5] is described as follows: Stat Signaling Pathway (AID 446).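 Further: ME-180 cervical cancer cells given 40 pM IL-6 alongside compound; SIE-controlled beta-lactamase reporter measured as 460/530 nm FRET emission ratio; on the % scale 0 is the no-effect control and ±100 the full control effect.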 The settings on record: ME-180 SIE beta-lactamase reporter, IL-6 stimulated, 5 h; at 7.69 µM (top of the series) unless noted. The method, boiled down: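 Normalization used AC90 stimulation (300 pM IL-6) and AC90 inhibition (125 nM pan-JAK inhibitor at 40 pM IL-6). The underlying signal is SIE-driven beta-lactamase in ME-180 cells after 5 h IL-6 exposure with compound.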

Assay [6] addresses Glucocorticoid receptor (Homo sapiens) (UniProt P04150). The assay can be described thus: GR-GFP Redistribution (AID 450;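 active means compounds whose dose series gives a full or clear partial fitted curve of increased nuclear translocation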; further: potency means the concentration at half of the fitted maximal effect). Conditions: U2OS GR-GFP nuclear translocation, laser cytometry, 2 h.
The target is the same in assay [7]. The assay can be described thus: GR-EFC Redistribution (AID 451; calls by dose curve; further: potency means the concentration at half of the fitted maximal effect). The settings on record: CHO-K1 GR-EFC translocation, beta-gal luminescence, 2 h. The method, boiled down: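 CHO-K1 cells stably expressing nuclear-localized β-gal enzyme acceptor and GR fused C-terminally to the enzyme donor fragment; ligand-driven nuclear translocation restores β-gal by complementation. Compounds titrated up to 46 uM final, 2 h at 37 °C; luminescence read.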

The target in assay [8] is Mitogen-activated protein kinase 10 (Mus musculus) (UniProt Q61831). The assay can be described thus: JNK3 AlphaScreen Assay (AID 530).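 Further: kinase came from lysate of stimulated human HepG2 cells; signal reports phosphorylation of biotinylated GST-cJun 1-79 at Ser73 with 10 µM ATP; on the % scale 0 is the no-effect control and ±100 the full control effect.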 Conditions: JNK3 lysate, c-Jun phosphorylation; series mostly up to 11.4 µM. The method, boiled down:
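Phosphorylation of biotinylated GST-cJun(1-79) at Ser73 is measured by AlphaScreen proximity luminescence. Enzyme is JNK3 in HepG2 lysates activated with interleukin-1beta and tumor necrosis factor alpha; ATP is 10 uM final.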

Assay [9] concerns the target 3',5'-cyclic-AMP phosphodiesterase 4B (Homo sapiens) (UniProt Q07343). The assay can be described thus: qHTS Assay for Inhibitors of PDE-IV (AID 607; active means well fitted activation curve with a large enough effect in the main read-out, with a control signal flat, not every such curve was filed as active; further: % of control where 0% means no effect). Conditions: HEK293 ACTOne CNG channel cells, membrane potential fluorescence; series mostly up to 22.9 µM. A digest of the protocol:
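HEK293 ACTOne cells with CNG channel (1000/well), endogenous PDE4; membrane potential dye, compounds up to 22.9 uM final. Fluorescence Ex 535/Em 590; RO 20-1724 (100 uM final) as reference.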
Background: qHTS replaces the single test concentration by a dilution series.

Assay [10] addresses Cytochrome P450 2D6 (Homo sapiens) (UniProt P10635). The assay can be described thus: qHTS Assay for Inhibitors and Substrates of Cytochrome P450 2D6 (AID 891; active means well fitted inhibition curve with a large enough effect; further: nearly all actives have a fitted effect of over 60% in size; further: potency means the concentration at half of the fitted maximal effect). The settings on record: recombinant CYP2D6, luciferin-ME EGE luminescence; series mostly up to 11.4 µM. The method, boiled down: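 Luminescent read-out of luciferin formed by 5 nM human CYP2D6 demethylating 30 uM Luciferin-ME EGE (Km level) over 60 min at room temperature after NADPH regeneration addition. Data normalized to full inhibition by 1.43 uM quinidine.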

Assay [11] addresses Cytochrome P450 2C19 (Homo sapiens) (UniProt P33261). The assay can be described thus: qHTS Assay for Inhibitors and Substrates of Cytochrome P450 2C19 (AID 899; active means well fitted inhibition curve with a large enough effect; further: nearly all actives have a fitted effect of over 60% in size; further: potency means the concentration at half of the fitted maximal effect). The settings on record: recombinant CYP2C19, luciferin-H EGE luminescence; series mostly up to 11.4 µM. A digest of the protocol:
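Human CYP2C19 (5nM) with Luciferin-H EGE at 10uM (its KM) in 50mM KPO4 was preincubated with compound for 10 min at 37C. NADPH regeneration started a 60 min 37C reaction. Luciferin was read by luminescence, normalized to 57uM ketoconazole.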

Assay [12] is described as follows: qHTS Assay for Identification of Small Molecule Agonists for Hypoxia Response Element Signaling Pathway (AID 914; active means well fitted activation curve with a large enough effect in the signal ratio, with a control signal flat, not every such curve was filed as active; the % refers to the signal ratio; further: % of control where 0% means no effect). Conditions: ME-180 (cervical carcinoma) HRE-bla reporter, beta-lactamase ratio, CoCl2, 17 h; activation: stronger effect = higher value. A digest of the protocol:
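qHTS titration; ME-180 HRE-bla cells; EC50 CoCl2 co-treatment, 17 h at 37 degrees Celsius; CCF4 dye, ex 405nm, em 460nm and 530nm; %Activity from ratio; AC50.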

Unmarked numbers belong to inactive results. Inconclusive results are not listed. Calls of active or inactive are those of the source. Unless noted, the call rests on the fitted dose curve; in most records, active means well fitted curve in either direction with a large enough effect (not every such curve was filed as active); inconclusive means small, poorly fitted or top-dose-only effect, or another doubt; inactive means flat fitted curve, though single readings scatter.

Chain of Cytochrome P450 2D6 (Homo sapiens) (P10635 whole entry, looked up): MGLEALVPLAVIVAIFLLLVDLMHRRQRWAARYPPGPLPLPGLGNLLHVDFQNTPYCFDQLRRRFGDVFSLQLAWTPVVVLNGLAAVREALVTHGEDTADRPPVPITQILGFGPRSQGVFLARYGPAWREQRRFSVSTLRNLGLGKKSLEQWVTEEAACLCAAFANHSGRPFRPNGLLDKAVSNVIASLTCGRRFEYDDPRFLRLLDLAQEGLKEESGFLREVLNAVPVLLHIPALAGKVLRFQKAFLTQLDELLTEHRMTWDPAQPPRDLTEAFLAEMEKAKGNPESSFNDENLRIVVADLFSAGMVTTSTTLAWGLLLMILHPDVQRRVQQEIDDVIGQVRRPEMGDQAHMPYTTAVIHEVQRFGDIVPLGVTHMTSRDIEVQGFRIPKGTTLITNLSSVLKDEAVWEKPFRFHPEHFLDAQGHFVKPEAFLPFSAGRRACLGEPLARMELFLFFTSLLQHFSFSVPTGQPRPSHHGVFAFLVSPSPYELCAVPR
Chain of Glucocorticoid receptor (Homo sapiens) (P04150 whole entry, looked up, the tested form may be a part): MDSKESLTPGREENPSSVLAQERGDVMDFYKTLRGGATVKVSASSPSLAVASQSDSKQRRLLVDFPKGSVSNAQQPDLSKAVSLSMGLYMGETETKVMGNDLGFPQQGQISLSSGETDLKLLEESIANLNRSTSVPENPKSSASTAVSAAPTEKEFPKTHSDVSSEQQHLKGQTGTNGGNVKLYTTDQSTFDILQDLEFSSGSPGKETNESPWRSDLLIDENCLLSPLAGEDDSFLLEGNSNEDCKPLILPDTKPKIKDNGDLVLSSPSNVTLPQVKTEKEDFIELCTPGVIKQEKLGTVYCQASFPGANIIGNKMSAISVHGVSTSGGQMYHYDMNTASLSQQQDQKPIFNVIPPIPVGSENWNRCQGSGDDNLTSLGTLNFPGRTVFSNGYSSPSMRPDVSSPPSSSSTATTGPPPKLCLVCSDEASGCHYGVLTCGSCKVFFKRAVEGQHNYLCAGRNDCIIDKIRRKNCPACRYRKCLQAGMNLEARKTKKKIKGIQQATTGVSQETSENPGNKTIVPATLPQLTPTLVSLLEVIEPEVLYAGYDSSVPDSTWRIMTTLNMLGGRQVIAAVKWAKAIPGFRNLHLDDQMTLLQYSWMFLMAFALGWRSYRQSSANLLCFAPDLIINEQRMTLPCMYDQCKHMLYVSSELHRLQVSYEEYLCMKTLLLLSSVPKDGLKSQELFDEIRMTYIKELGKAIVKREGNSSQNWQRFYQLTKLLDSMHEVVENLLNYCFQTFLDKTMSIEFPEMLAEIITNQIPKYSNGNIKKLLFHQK
Chain of Cytochrome P450 2C19 (Homo sapiens) (P33261 whole entry, looked up): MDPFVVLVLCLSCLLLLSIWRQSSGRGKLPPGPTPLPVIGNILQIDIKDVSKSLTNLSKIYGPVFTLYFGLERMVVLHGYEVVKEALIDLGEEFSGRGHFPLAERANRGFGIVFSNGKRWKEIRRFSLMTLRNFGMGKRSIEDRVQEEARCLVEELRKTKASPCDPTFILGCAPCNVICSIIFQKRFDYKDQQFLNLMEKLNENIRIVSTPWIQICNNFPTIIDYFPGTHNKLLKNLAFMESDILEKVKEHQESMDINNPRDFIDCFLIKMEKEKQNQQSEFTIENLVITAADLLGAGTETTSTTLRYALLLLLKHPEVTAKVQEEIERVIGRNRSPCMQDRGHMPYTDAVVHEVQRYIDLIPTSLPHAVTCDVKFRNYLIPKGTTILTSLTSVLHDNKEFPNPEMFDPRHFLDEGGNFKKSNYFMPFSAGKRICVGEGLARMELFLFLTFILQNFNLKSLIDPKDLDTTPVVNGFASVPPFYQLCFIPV
Chain of 3',5'-cyclic-AMP phosphodiesterase 4B (Homo sapiens) (Q07343 whole entry, looked up): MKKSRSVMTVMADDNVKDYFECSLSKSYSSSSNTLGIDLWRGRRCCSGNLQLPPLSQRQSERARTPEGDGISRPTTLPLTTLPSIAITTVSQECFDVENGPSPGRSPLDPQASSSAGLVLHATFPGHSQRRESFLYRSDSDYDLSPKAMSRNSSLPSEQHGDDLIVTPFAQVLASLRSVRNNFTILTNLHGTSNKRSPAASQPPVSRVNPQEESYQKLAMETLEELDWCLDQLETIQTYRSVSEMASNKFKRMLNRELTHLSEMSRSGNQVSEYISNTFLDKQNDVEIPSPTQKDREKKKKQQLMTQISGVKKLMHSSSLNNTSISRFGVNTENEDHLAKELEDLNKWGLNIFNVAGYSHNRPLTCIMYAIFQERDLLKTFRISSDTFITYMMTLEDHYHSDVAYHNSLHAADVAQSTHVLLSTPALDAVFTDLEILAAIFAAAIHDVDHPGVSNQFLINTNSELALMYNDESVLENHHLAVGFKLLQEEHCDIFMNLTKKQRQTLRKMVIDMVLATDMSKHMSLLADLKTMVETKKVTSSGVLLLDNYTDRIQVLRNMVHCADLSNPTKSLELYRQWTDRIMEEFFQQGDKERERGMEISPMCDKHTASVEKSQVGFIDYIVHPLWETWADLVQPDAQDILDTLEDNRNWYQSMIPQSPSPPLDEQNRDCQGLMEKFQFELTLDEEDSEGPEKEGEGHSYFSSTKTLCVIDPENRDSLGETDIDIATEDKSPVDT
Chain of Lysosomal acid glucosylceramidase (Homo sapiens) (P04062 whole entry, looked up): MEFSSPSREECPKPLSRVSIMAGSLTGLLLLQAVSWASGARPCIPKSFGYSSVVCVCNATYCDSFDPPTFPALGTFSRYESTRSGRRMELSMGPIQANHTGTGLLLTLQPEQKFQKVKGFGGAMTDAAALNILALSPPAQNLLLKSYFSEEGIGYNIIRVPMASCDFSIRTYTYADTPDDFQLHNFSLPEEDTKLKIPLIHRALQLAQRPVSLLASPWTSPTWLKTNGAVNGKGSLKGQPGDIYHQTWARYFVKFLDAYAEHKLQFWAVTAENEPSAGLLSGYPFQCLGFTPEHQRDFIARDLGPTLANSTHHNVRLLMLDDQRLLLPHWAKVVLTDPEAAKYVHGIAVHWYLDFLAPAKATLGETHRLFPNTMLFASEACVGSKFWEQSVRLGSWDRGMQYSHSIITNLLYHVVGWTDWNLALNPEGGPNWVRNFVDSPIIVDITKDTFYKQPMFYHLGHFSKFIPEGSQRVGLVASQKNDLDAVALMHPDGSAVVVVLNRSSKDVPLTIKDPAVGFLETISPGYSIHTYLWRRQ

On to `Cc1c(Cl)c(S(N)(=O)=O)cc(S(N)(=O)=O)c1NC(=O)c1ccc(Cl)cc1`, for which the Potency in assay [1] is above 11.4 µM; in assay [6], above 46 µM; in assay [7] it was above 9.22 µM. Moreover, the activity change, negative = inhibition in assay [2] was -4.6%; in [4] it was 5.51%. The Potency entry in assay [3], in [8], in assay [9], in assay [10] and in [11] was “inactive” each time. In assay [5], the activity, negative = inhibition is 5.58%.

Turning to `CC(C)CNC(=O)O`, the Potency in assay [1] was above 11.4 µM; in assay [6], above 46 µM; in assay [7] it was above 9.22 µM. Besides, the results for the activity change, negative = inhibition in assay [2] and in assay [4] were 8.49% and 0.858%, respectively. For the same compound, the Potency result in assay [3], in [8], in [9], in assay [10] and in assay [11] was “inactive” each time. The activity, negative = inhibition in [5] is 3.89%.

In the case of `Cc1ccc(S(=O)(=O)N2CCC(C(=O)O)(c3ccccc3)CC2)cc1`, the Potency in assay [1] is above 11.4 µM; in [6], above 46 µM; in [7], above 9.22 µM. Further, the results for the activity change, negative = inhibition in [2] and in assay [4] were 0.56% and 2.33%, respectively. In addition, the Potency entry in [3], in [8], in [9] and in assay [11] was “inactive” throughout. Moreover, the activity, negative = inhibition in [5] is -9.97%.

As for `CC(CC(=O)O)(CC(=O)O)C(=O)O`, the Potency in assay [1] is above 11.4 µM; in [6] it was above 46 µM; in assay [7], above 9.22 µM. Besides, the results for the activity change, negative = inhibition in assay [2] and in [4] were -0.949% and 18.4%, respectively. The Potency entry in [3], in assay [8], in assay [9], in assay [10] and in [11] was “inactive” each time. In assay [5], the activity, negative = inhibition was 9.05%.

With `CN(C)c1ccc(C(=C2C=CC(=[N+](C)C)C=C2)c2c(O)c(S(=O)(=O)O)cc3cc(S(=O)(=O)O)ccc23)cc1`, the Potency in assay [1] was above 11.4 µM; in assay [3], 3.98 µM (active); in assay [6], above 46 µM; in assay [7] it was above 9.22 µM. Also, the activity change, negative = inhibition in [2] is 3.1%; in assay [4] it was -12.3%. For the same compound, in [5], the activity, negative = inhibition was 4.39%. The Potency entry in assay [8], in [9] and in assay [11] was “inactive” in each case.

Consider `CN1CCc2[nH]nc(-c3n[nH]c4c3CN(C)CC4)c2C1`, for which the Potency is above 11.4 µM in [1], above 46 µM in assay [6] and above 9.22 µM in assay [7]. For the same compound, the activity change, negative = inhibition is 3.96% in [2] and 4.1% in assay [4]. Moreover, the Potency result in assay [3], in assay [8], in assay [9] and in assay [11] was “inactive” in each case. Further, the activity, negative = inhibition in assay [5] is 2.92%.

As for `O=C(O)CSSCC(=O)O`, the Potency in assay [1] is above 11.4 µM; in assay [6], above 46 µM; in assay [7] it was above 9.22 µM. The activity change, negative = inhibition in assay [2] is 5.08%; in [4], 15.8%. Also, the Potency entry in assay [3], in assay [8], in [9], in assay [10] and in assay [11] was “inactive” each time. In addition, the activity, negative = inhibition in assay [5] was 17.7%.

For the compound `CC(C)(C)c1ccc(O)c(CN(Cc2c(O)ccc3ccccc23)C2CCCCC2)c1`, the Potency was above 11.4 µM in assay [1]; 3.98 µM (active) in [3]; above 46 µM in assay [6]; above 9.22 µM in assay [7]; 0.794 µM (active) in assay [10]; 2 µM (active) in assay [11]. The activity change, negative = inhibition in assay [2] was -7.92%; in assay [4], -10.8%. Besides, in [5], the activity, negative = inhibition was -13.7%. Besides, the Potency entry in assay [8] and in [9] was “inactive” throughout. Besides, the activation in assay [12] is 2.73%.

Consider `Cn1c(=O)c2[nH]c(CCCCc3nc4ccccc4[nH]3)nc2n(C)c1=O`, for which the Potency is above 11.4 µM in assay [1], above 46 µM in [6] and above 9.22 µM in assay [7]. Besides, the activity change, negative = inhibition in assay [2] is -12.7%; in [4] it was 25%. For the same compound, the Potency entry in assay [3], in assay [8], in [9], in [10] and in assay [11] was “inactive” in each case. For the same compound, in assay [5], the activity, negative = inhibition was 5.57%.

As to `Nc1nc(Cl)cc(NCCO)n1`, the Potency in [1] was above 11.4 µM; in [6], above 46 µM; in assay [7], above 9.22 µM. For the same compound, the activity change, negative = inhibition in assay [2] was -4.13%; in assay [4] it was 10.4%. Further, the Potency entry in assay [3], in [8], in assay [9], in [10] and in assay [11] was “inactive” in each case. In assay [5], the activity, negative = inhibition is 4.67%.

Take `c1ccc2c(CSCc3cccc4ccccc34)cccc2c1`: the Potency in [1] was above 11.4 µM; in assay [3], 3.98 µM (active); in assay [6], above 46 µM; in assay [7], above 9.22 µM; in [11], 0.126 µM (active). Further, the activity change, negative = inhibition in [2] was 6.44%; in [4] it was -28.7%. The activity, negative = inhibition in [5] was 17.1%. The Potency result in assay [8] and in assay [9] was “inactive” in each case.

On to `Nc1nc(N)nc(CCCCc2nc(N)nc(N)n2)n1`, for which the Potency in assay [1] was above 11.4 µM; in assay [6] it was above 46 µM; in assay [7] it was above 9.22 µM. Also, the activity change, negative = inhibition was 4.24% in assay [2], 8.1% [at 2.29 µM] in [3] and 12.4% in assay [4]. The activity, negative = inhibition in [5] is -0.633%. In addition, the Potency result in [8], in assay [9], in assay [10] and in [11] was “inactive” in each case.

As for `BrC(c1cccc2ccccc12)c1cccc2ccccc12`, the Potency was above 11.4 µM in assay [1]; 1.26 µM (active) in assay [3]; above 46 µM in assay [6]; above 9.22 µM in [7]; 1.26 µM (active) in assay [11]. For the same compound, the activity change, negative = inhibition is 0.329% in assay [2] and -5.96% in assay [4]. The activity, negative = inhibition in [5] is -2.07%. Besides, the Potency result in assay [8] and in assay [9] was “inactive” throughout.

Regarding `Cc1cc(C(C)(C)C)cc(CNC2CCCCC2)c1O`, the Potency in assay [1] was above 11.4 µM; in [3], 3.16 µM (active); in [6], above 46 µM; in [7] it was above 9.22 µM; in assay [10], 0.501 µM (active); in assay [11], 0.02 µM (active). Moreover, the activity change, negative = inhibition is 8.19% in [2] and 22.7% in [4]. In addition, the activity, negative = inhibition in assay [5] was 10.5%. In addition, the Potency entry in [8] and in assay [9] was “inactive” in each case.

These data come from PubChem BioAssay (NCATS).
